Data on 41 molecules can be found in PubChem BioAssay AID463193 (University of Pittsburgh Molecular Library Screening Center, 2010).

Hit rate of the full screen: of about 190,000 compounds, about 1,900 (1%) were called active. This is one part of a sample in which actives are shown more often than they occur.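 The calls were made as follows: active = percentage of spot-positive cells more than 3 SD above its plate mean, without a fluorescence outlier flag or 80% toxicity; inconclusive = no clear call, values can overlap the other calls; inactive = the rest.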

This experiment in a line: GFP-LC3 puncta formation changes – imaging, high-content, MEF GFP-LC3, primary screen (AID 463193).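 As to % cells with GFP-LC3 spots: spot-positive cell cutoff set from DMSO-treated cells.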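 As to toxicity: cell loss after 18 h compound exposure.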 To be noted: autophagy, at 10 µM; % cells with GFP-LC3 spots: stronger effect = higher value; toxicity: measured here: cell loss, nuclei count.
For the molecule `CCC(C)(C)NC(=O)/C=C/c1cc(OC)c(OC)c(S(=O)(=O)N2CCc3ccccc32)c1`, the % cells with GFP-LC3 spots was 11.3% (inactive) and the toxicity was 20%.
Regarding `CCOC(=O)NNC(=O)c1ccc(Cl)cc1`, the % cells with GFP-LC3 spots was 2.34% (inactive) and the toxicity was 8.61%.
For the molecule `CCC(=O)c1ccc(OCC(O)CN2CCN(c3cccc(C(F)(F)F)c3)CC2)cc1` (configuration not stated), the % cells with GFP-LC3 spots was 13.1% (active) and the toxicity is 8.02%.
Turning to `CCOC(=O)N1CCN(C(=O)c2ccccc2N(Cc2ccccc2)S(=O)(=O)c2ccc(OC)cc2)CC1`, the % cells with GFP-LC3 spots was 19.1% (inactive) and the toxicity was 5.8%.
For `Oc1c(CN2CCN(c3ccc(F)cc3)CC2)cc(Cl)c2cccnc12`, in that order: 52% (active) and 33.9%.
For `Nc1ccc(Nc2ccccc2)cc1`, in that order: 3.14% (inactive) and 23.3%.
Consider `COc1ccccc1Nc1ncnc2c1oc1ccccc12`, for which the % cells with GFP-LC3 spots is 5.61% (inactive) and the toxicity amounted to 1.55%.
With `CN(c1ccccc1)c1ccc(/C=c2\s/c(=C(/C#N)C(=O)C(C)(C)C)n(Cc3ccco3)c2=O)cc1`, the % cells with GFP-LC3 spots is 71.3% (active) and the toxicity turned out to be -2.03%.
For `Cc1ccc(CC(=O)Nc2ccc(OC(F)F)c(Cl)c2)cc1C`, in that order: 6.36% (inactive) and -11.9%.
For `O=C1/C(=C\c2ccsc2)NC(=S)N1c1ccccc1`, in that order: 0.432% (inactive) and 4.12%.
For `Cc1ccc(-n2cc(CN(C)Cc3nccn3C)c(-c3cccc(C)c3)n2)cc1`, in that order: 1% (inactive) and -0.155%.
`Cc1c(/C=N\NC(=O)c2cc3ccccc3o2)c2ccccc2n1C`: the % cells with GFP-LC3 spots is 7.46% (active) and the toxicity came to 40.9%.
For `COc1cc(/C=C/C2=CC(C)(C)NC(=S)N2)cc(OC)c1OC`, in that order: 1.56% (inactive) and 6.84%.
On the same counts, the results for `O=C(O)CCn1c(SCc2cc(=O)n3ccccc3n2)nc2ccsc2c1=O` are 0.605% (inactive) and 8.22%.
With `Cc1cc(C)c2c(n1)nn1c(N3CCOCC3)cc(C)nc21`, the % cells with GFP-LC3 spots is 8.07% (inactive) and the toxicity is 5.9%.
On the same counts, the results for `CCOC(=O)c1sc(NC(=O)CSc2nc(O)c(Cc3ccccc3)c(=O)[nH]2)nc1C` are 4.28% (inactive) and -1.5%.
On to `CC(=O)NC1=NN(C(C)=O)C(C)(CCS(=O)(=O)c2ccc(Cl)c(Cl)c2)S1` (configuration not stated), for which the % cells with GFP-LC3 spots was 9.23% (inactive) and the toxicity is 11.3%.
On the same counts, the results for `COc1cccc(C(=O)Nc2ccc(N3CCCC3)cc2)c1` are 41.2% (active) and 21.3%.
For `NC(=O)c1ccc(CN2CCC(Cc3ccccc3)CC2)cc1`, in that order: 4.13% (inactive) and 31.8%.
For `O=C(O)CCN(Cc1ccccc1)S(=O)(=O)c1c(Cl)cccc1Cl`, in that order: 1% (inactive) and 7.07%.
Consider `Cc1ccc(N2CCN(S(=O)(=O)N(C)C)CC2)cc1Cl`, for which the % cells with GFP-LC3 spots is 10.8% (inactive) and the toxicity was 7.23%.
On the same counts, the results for `Cc1ccc(Cl)cc1N1CCN(C(=O)c2cccc3c(=O)c(C)c(-c4ccccc4)oc23)CC1` are 3.68% (inactive) and 9.69%.
For the molecule `CCC(=O)c1ccc(OCC(O)CN2CC(C)OC(C)C2)cc1` (configuration not stated), the % cells with GFP-LC3 spots is 5.51% (inactive) and the toxicity was found to be -8.47%.
With `CCOC(=O)/C(C#N)=C/c1ccc(N2CCN(Cc3ccccc3)CC2)cc1`, the % cells with GFP-LC3 spots is 10.3% (inactive) and the toxicity turned out to be 10.6%.
For `CSc1nc2ccccc2c(=O)n1Cc1ccc(F)cc1`, in that order: 35.2% (active) and 0.835%.
For `Cc1c(Cl)cccc1NC(=O)CSc1ccc(-c2cccnc2)nn1`, in that order: 0.277% (inactive) and -2.28%.
On the same counts, the results for `CCC(=O)Nc1cc(C(F)(F)F)ccc1N1CCCC1` are 0.264% (inactive) and -3.5%.
Take `CCCCn1c(N)c(N2CCOCC2)c(=O)n(CC(=O)NCCc2ccccc2)c1=O`: the % cells with GFP-LC3 spots is 1.7% (inactive) and the toxicity is 10.6%.
`CSc1ccc(/C=N\NC(=O)CC(=O)NC(C)C)cc1`: the % cells with GFP-LC3 spots was 3.73% (inactive) and the toxicity is 6.35%.
For `COc1ccc(C(=O)Nc2cccc(S(C)(=O)=O)c2)cc1`, in that order: 7.34% (inactive) and 2.69%.
`O=C(NCCc1c[nH]c2ccccc12)C(=O)NCC1CCCO1` (configuration not stated): the % cells with GFP-LC3 spots is 2.06% (inactive) and the toxicity was 4.43%.
For `Cc1cccc2cc3c(N)c(C(=O)N4CCCc5ccccc54)sc3nc12`, in that order: 34.9% (active) and 33.8%.
With `Nc1nonc1-c1nc2ccccc2n1Cc1ccc(F)cc1`, the % cells with GFP-LC3 spots was 17.1% (inactive) and the toxicity was 0.606%.
On the same counts, the results for `CCOc1ncccc1C(=O)N(C)CC(=O)Nc1ccc(F)cc1` are 5.93% (inactive) and -12.3%.
In the case of `O=C(/C=C/c1ccc(Cl)cc1)Nc1ccc(Br)cn1`, the % cells with GFP-LC3 spots was 20.4% (inactive) and the toxicity is 30.5%.
On the same counts, the results for `COc1ccc(-n2ncc3c(N4CCc5ccccc54)ncnc32)cc1` are 10.6% (active) and 12.2%.
On the same counts, the results for `CCCCNC(=O)CCn1c(=O)c2ccccc2n(Cc2cc(C)ccc2C)c1=O` are 8.22% (inactive) and -3.52%.
On the same counts, the results for `COc1cc(CNc2ncn[nH]2)ccc1OCc1ccccc1C` are 0.305% (inactive) and 8.6%.
Turning to `CCCC(=O)n1nc(-c2ccccc2)nc1N`, the % cells with GFP-LC3 spots was 10.8% (inactive) and the toxicity was -5.17%.
On the same counts, the results for `CCN1/C(=C/c2ccc3ccc(C)cc3[n+]2CC)Sc2ccccc21` are 42.4% (active) and 14.3%.
On the same counts, the results for `COc1cccc(CNC(=O)CCC2CCCN(C(=O)c3cc(C)[nH]n3)C2)c1` (configuration not stated) are 0.272% (inactive) and -19.2%.
